Data: PubChem BioAssay AID1851 (National Center for Advancing Translational Sciences (NCATS), 2009)
In all, about 16,000 compounds went through this assay and about 5,800 (36%) were called active. Not shown: some 23% with an inconclusive outcome. Calls follow the shape of the dose curve; as a rule, active = well fitted curve in the direction sought with a large enough effect; inconclusive = small, poorly fitted or top-dose-only effect, or effect the other way; inactive = no such curve, though single readings can be large or run the other way. Some of the results follow.
% is scaled to controls: 0 for no effect and ±100 for the full control effect.

These compounds were tested against Cytochrome P450 2C19 (Homo sapiens) (UniProt P33261) (assay: Cytochrome panel assay with activity outcomes). Conditions: recombinant CYP, pro-luciferin dealkylation, luminescence, p450-cyp2c19; series mostly up to 57.1 µM; activity, negative = inhibition: at the top concentration.
Sequence of Cytochrome P450 2C19 (Homo sapiens) (P33261 whole entry, looked up): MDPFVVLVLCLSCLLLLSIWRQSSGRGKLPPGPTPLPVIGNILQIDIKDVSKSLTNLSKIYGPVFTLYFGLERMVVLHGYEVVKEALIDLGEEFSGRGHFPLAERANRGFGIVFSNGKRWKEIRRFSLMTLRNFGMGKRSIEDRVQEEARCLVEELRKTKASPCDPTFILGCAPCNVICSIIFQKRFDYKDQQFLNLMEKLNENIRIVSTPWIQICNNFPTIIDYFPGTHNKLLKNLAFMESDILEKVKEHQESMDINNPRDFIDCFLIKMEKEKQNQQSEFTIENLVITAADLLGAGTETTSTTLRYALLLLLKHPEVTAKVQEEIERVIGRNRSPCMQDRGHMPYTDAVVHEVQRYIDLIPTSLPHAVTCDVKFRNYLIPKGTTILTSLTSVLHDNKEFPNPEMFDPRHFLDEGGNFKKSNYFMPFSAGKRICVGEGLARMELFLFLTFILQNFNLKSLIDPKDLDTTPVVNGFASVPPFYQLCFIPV
With `CC(C)CN1CCCC2(CCN(C(=O)c3cccc(F)c3)CC2)C1` the “activity, negative = inhibition” value was -33.2% (inactive). `O=C1C(Cl)=C(Sc2nnc3c4ccccc4c4ccccc4c3n2)C(=O)c2ccccc21` was tested, and the AC50 was 1.58 µM (active). `CC(C)(C)NC(=O)CN(Cc1cccs1)C(=O)CCC(=O)Nc1nccs1` was tested, and the AC50 was 7.94 µM (active). In the case of `O=C(CCCCCn1c(=O)[nH]c2ccsc2c1=O)NCc1ccc2c(c1)OCO2`, the AC50 is reported as 10 µM (active). With `CCCCOC1(c2ccccc2)OC(=O)c2ccccc21` (centres undefined) the AC50 was 6.31 µM (active). In the case of `Cc1ccc(SCC(=O)NNC(=O)C2CCCCC2)cc1`, the “activity, negative = inhibition” value is reported as -27.7% (inactive). With `Cc1cc(Br)ccc1NC(=O)CCSc1ccccc1` the AC50 was 1.26 µM (active). For `O=C(Nc1cccc(NC(=O)N2CCN(c3ccccc3)CC2)c1)N1CCN(c2ccccc2)CC1`, the AC50 was 5.01 µM (active). For `COc1ccc(CN[C@H](C)C(=O)O)cc1`, the activity, negative = inhibition was 24.9% [at 11.4 µM] (inactive). `O=C(Cc1ccc(Br)cc1)OCC(=O)c1ccc2c(c1)OCCO2` was tested, and the AC50 was 15.8 µM (active). With `NS(=O)(=O)c1ccc(N=Nc2c(O)c(C(=O)O)cc3ccccc23)cc1` the activity, negative = inhibition was 9.68% [at 11.4 µM] (inactive). `N=C(N)SCc1cccc(-c2nc3ccccc3c(=O)o2)c1` was tested, and the activity, negative = inhibition was 16.9% [at 11.4 µM] (inactive). In the case of `Cc1cc(Br)ccc1NCc1ccccn1`, the AC50 is reported as 0.251 µM (active). With `CN1CCN(c2ncc3ncc(=O)n(-c4ccccc4)c3n2)CC1` the “activity, negative = inhibition” value was 23.5% (inactive). For `Cc1ccccc1-n1nc2c(c1NC(=O)c1c(-c3ccccc3Cl)noc1C)CSC2`, the AC50 was 11.2 µM (active). With `O=C(N/N=C\c1cn(-c2ccccc2)nc1-c1ccccc1)c1ccc2c(c1)OCO2` the AC50 was 3.16 µM (active). In the case of `CCOC(=O)c1c(-c2ccccc2)nc2c(C)cccn12`, the AC50 is reported as 15.8 µM (active). For `Cc1nc2cnc(N3CCN(C)CC3)nc2n(-c2ccccc2)c1=O`, the “activity, negative = inhibition” value was -19.9% (inactive). For `COC(=O)[C@H]1C[C@@H]1[C@H](NC(=O)c1cnccn1)c1ccccc1`, the “activity, negative = inhibition” value was -34.9% (inactive). With `Cc1ccc(C(=O)N/N=C/c2sc(=O)n(Cc3cccc(C(=O)O)c3)c2Cl)cc1` the “activity, negative = inhibition” value was 7.1% (inactive). With `CSC1=C(C#N)C(c2ccccc2Cl)C2=C(N1)c1ccccc1C2=O` (centres undefined) the AC50 was 0.355 µM (active). In the case of `CCOC(=O)NNc1nncc2ccccc12`, the “activity, negative = inhibition” value is reported as -27.7% [at 25.6 µM] (inactive). `COC(=O)[C@@H]1C[C@H]1[C@@H](NC(=O)c1cnccn1)c1ccccc1` was tested, and the “activity, negative = inhibition” value was -35% (inactive). `CN(Cc1ccco1)c1ncncc1-c1ccccc1C(F)(F)F` was tested, and the AC50 was 3.98 µM (active). For `N=C1CCC[C@@H]1C(=S)SCCC(N)=O`, the activity, negative = inhibition was -14.4% [at 11.4 µM] (inactive). In the case of `Cc1nn(Cc2c(F)c(F)c(F)c(F)c2F)c(C)c1NC(=O)c1cccc(COc2ccc(Cl)cc2)c1`, the AC50 is reported as 14.1 µM (active). For `COc1cccc(-c2ccc3ncnc(N4CCNCC4)c3c2)c1`, the AC50 was 3.16 µM (active). For `Cl/C(=C\n1cncn1)c1ccc(Cl)cc1Cl`, the “activity, negative = inhibition” value was -25% (inactive). With `COc1cccc(/C(O)=C2/C(=O)C(=O)N(CCCN3CCOCC3)C2c2ccncc2)c1` (centres undefined) the “activity, negative = inhibition” value was -13.8% (inactive). In the case of `COc1ccccc1CNc1nc(-c2ccc3c(c2)OCO3)nc2ccccc12`, the AC50 is reported as 3.16 µM (active). `Cn1ncc2c(Cl)ncnc21` was tested, and the activity, negative = inhibition was -3.14% [at 11.4 µM] (inactive). With `Cc1cc2c(nc1C)CCCN2CC(O)CN1CCCc2nc(C)c(C)cc21` the activity, negative = inhibition was 6.93% [at 11.4 µM] (inactive). With `Cc1cc2cc(CNC(=O)CC(C)C)ccc2n1C` the AC50 was 11.2 µM (active). In the case of `O=C(OC(C(=O)NC1CCCC1)c1ccncc1)C1=Cc2ccccc2OC1` (centres undefined), the AC50 is reported as 1.12 µM (active). In the case of `CS(=O)(=O)Nc1cccc(-c2cncnc2NCc2cccnc2)c1`, the AC50 is reported as 3.16 µM (active). In the case of `Cc1nc(NS(=O)(=O)c2ccccc2C)c2c3c(sc2n1)CCC3`, the AC50 is reported as 8.91 µM (active). In the case of `CN(C)C(=O)N1CCCC(C(=O)NCCc2ccccc2)C1` (centres undefined), the “activity, negative = inhibition” value is reported as -25.2% (inactive). `CCN(CC)c1ccc2c(Cl)cc(=O)oc2c1` was tested, and the AC50 was 11.2 µM (active). `O=C(CCNS(=O)(=O)c1ccc2c(c1)CCC(=O)N2)NCc1ccc2c(c1)OCO2` was tested, and the “activity, negative = inhibition” value was -25% (inactive). With `CCc1cc2c(c(CC)n1)CCC(=O)N2Cc1ccc(-c2ccccc2-c2nn[nH]n2)cc1` the AC50 was 5.01 µM (active). For `O=C1C2C3C=CC(C2C(=O)N1CN1CCOCC1)C1C2C(=O)N(CN4CCOCC4)C(=O)C2C31` (centres undefined), the activity, negative = inhibition was 22.1% [at 11.4 µM] (inactive). `CC(N)=O` was tested, and the “activity, negative = inhibition” value was 18.4% (inactive). `COc1cc2nc(N3CCN(C(=O)OCc4ccccc4)[C@H](C(=O)NC(C)(C)C)C3)nc(N)c2cc1OC` was tested, and the “activity, negative = inhibition” value was -23.6% (inactive). With `O=C(/C=C/c1ccccc1)N1CCN(Cc2nc3ccccc3c(=O)[nH]2)CC1` the AC50 was 22.4 µM (active). `Cc1noc(C)c1C(=O)N1CCC2(CCN(Cc3ccncc3)CC2)CC1` was tested, and the “activity, negative = inhibition” value was -40.9% (inactive). With `CC(Sc1nc(NCc2ccccc2)nc(N(C)C)n1)C(=O)Nc1ccccc1` (centres undefined) the AC50 was 0.794 µM (active). For `O=c1c(-c2cccs2)nc2cnc(N3CCNCC3)nc2n1Cc1cccs1`, the AC50 was 5.01 µM (active). For `COc1ccc(CCN(C(=O)C(F)(F)F)C(C(=O)NC2CCCC2)c2cccs2)cc1` (centres undefined), the AC50 was 2 µM (active). `COc1ccc(Oc2ncc3nc(CCc4ccccc4)c(=O)n(C4CC4)c3n2)cc1` was tested, and the AC50 was 1.58 µM (active). For `C[C@H](CCC(=O)NCC(=O)O)[C@H]1CC[C@H]2[C@H]3[C@@H](C[C@@H](O)[C@]12C)[C@]1(C)CC[C@H](O)C[C@@H]1C[C@@H]3O`, the “activity, negative = inhibition” value was -2.13% [at 25.6 µM] (inactive). With `COn1c(SCc2cccc(Cl)c2)nc2ccccc2c1=O` the AC50 was 2.24 µM (active). For `N#Cc1c(-c2ccccc2)cc(C2CC2)nc1SCC(=O)c1cccs1`, the “activity, negative = inhibition” value was -14.7% (inactive). For `COc1ccc(CONS(=O)(=O)c2ccc(NC(C)=O)cc2)cc1Cl`, the AC50 was 2.24 µM (active). For `CCCCOC(=O)CSCC(=O)Nc1cc(C)on1`, the AC50 was 8.91 µM (active). `O=C1C(C2=NC(C(=O)O)C3C(=O)N(c4ccc(Cl)cc4)C(=O)C23)=C(O)c2ccccc21` (centres undefined) was tested, and the “activity, negative = inhibition” value was 19.4% (inactive). For `N#CCCn1c(=O)c(-c2cccs2)nc2cnc(OCc3ccccc3)nc21`, the “activity, negative = inhibition” value was -9.15% (inactive). In the case of `CS(=O)(=O)N1CCC2(CC1)CN(c1ncccn1)C2`, the “activity, negative = inhibition” value is reported as 13.9% (inactive). With `CS(=O)(=O)Nc1ccc(Nc2c3ccccc3nc3ccccc23)cc1` the activity, negative = inhibition was -0.835% [at 11.4 µM] (inactive). `CCOC(=O)C1(S(=O)(=O)c2ccccc2)CCN(Cc2ccccc2)CC1` was tested, and the AC50 was 2.51 µM (active). With `CCOC(=O)C1C(=O)C=C(c2ccc(NS(C)(=O)=O)cc2)CC1c1ccco1` (centres undefined) the AC50 was 14.1 µM (active). In the case of `CCCCc1n[nH]c2c1/C(=N/O)CC(c1ccccc1)C2` (centres undefined), the AC50 is reported as 0.447 µM (active). For `Cc1cc(NC(=O)CCCC(=O)OCC(F)(F)C(F)F)cc(C)c1C(=O)O`, the “activity, negative = inhibition” value was -60.4% (inactive). `O=S(=O)(c1ccccc1)N1CCC2(CC1)CN(c1ncccn1)C2` was tested, and the “activity, negative = inhibition” value was 15.6% (inactive). With `CN(C(=S)NC(=O)c1ccccc1Br)C1CCCCC1` the AC50 was 7.94 µM (active). With `COc1cc(CNC2CCCC2)cc(Cl)c1OCc1ccccc1Cl` the AC50 was 2.24 µM (active). In the case of `N#Cc1c(-c2ccccc2)nc(-c2ccccc2)[nH]c1=O`, the “activity, negative = inhibition” value is reported as -24.4% (inactive). With `COC(=O)[C@@]1(Cc2ccccc2)[C@H]2c3cc(C(=O)N4CCCC4)n(CCc4ccccn4)c3C[C@H]2CN1C(=O)c1ccccc1` the AC50 was 25.1 µM (active). For `Cc1ccc(-n2cnc(=O)c3cccnc32)cc1`, the “activity, negative = inhibition” value was -15.1% (inactive). In the case of `O=C(O)C1CCC(=O)N(C2CC2)C1c1ccccc1` (centres undefined), the “activity, negative = inhibition” value is reported as -8.66% (inactive). In the case of `CN[C@H](CC(=O)O)C(=O)O`, the “activity, negative = inhibition” value is reported as 10.2% (inactive). In the case of `Brc1ccc(-c2csc(N3CCC(c4ccccc4)C3)n2)cc1` (centres undefined), the AC50 is reported as 10 µM (active). In the case of `CCNc1nnc(-c2ccncc2)s1`, the AC50 is reported as 5.01 µM (active). `CCOC(=O)[C@H](CCc1ccccc1)N[C@@H](C)C(=O)N1CCC[C@H]1C(=O)O` was tested, and the “activity, negative = inhibition” value was 32.5% [at 25.6 µM] (inactive). With `O=C(NCC(c1cccnc1)N1CCOCC1)Nc1ccccc1` (centres undefined) the AC50 was 17.8 µM (active). `CCOC(=O)N/N=C1/C[C@@H](O)[C@@H](O)[C@@H]2[C@@H]3C(=O)N([C@@H](C)c4ccccc4)C(=O)[C@H]3CC[C@H]12` was tested, and the activity, negative = inhibition was 12.9% [at 11.4 µM] (inactive). With `C=CCn1c(C)cc(C(=O)CN2C(=O)c3ccccc3C2=O)c1C` the AC50 was 3.98 µM (active). For `Cc1cc(NC(=O)CSc2nnc(-c3ccccc3)n2Cc2ccco2)no1`, the AC50 was 10 µM (active). With `Cc1ccc(S(=O)(=O)NCC(=O)N(CC(=O)NCc2ccco2)Cc2cccs2)cc1` the AC50 was 14.1 µM (active). For `N#C/C(=C/c1cccc(C(F)(F)F)c1)c1nc(CCN2C(=O)c3ccccc3C2=O)cs1`, the AC50 was 3.16 µM (active). With `O=C(O)c1nc(-c2ccccc2)[nH]c1C(=O)O` the AC50 was 3.16 µM (active). With `CC(=O)N[C@@H](Cc1c[nH]c2ccccc12)C(=O)OCc1cc(C(F)(F)F)cc(C(F)(F)F)c1` the “activity, negative = inhibition” value was -35.8% (inactive). In the case of `O=C(Nc1ccccc1C(=O)NCC1CCCO1)c1ccc(Cl)cc1Cl` (centres undefined), the AC50 is reported as 14.1 µM (active). For `COc1cc(=O)n(C)c2c(OC[C@@H](O)C(C)(C)O)cccc12`, the “activity, negative = inhibition” value was 37.7% (inactive). `CCN(CC)Cc1c(O)ccc2c(=O)c(Oc3ccccc3OC)coc12` was tested, and the “activity, negative = inhibition” value was -9.67% (inactive). For `Cc1ccc(NC(=S)NCCN2CCOCC2)cc1C`, the AC50 was 5.01 µM (active). With `O=C(NNC(=O)c1cc2cc3ccccc3nc2s1)c1cccc(C(F)(F)F)c1` the “activity, negative = inhibition” value was -4.56% (inactive). In the case of `O=S(=O)(c1ccccc1)N1CCC2(CCN(Cc3ccccc3)CC2)CC1`, the “activity, negative = inhibition” value is reported as -3.37% (inactive). In the case of `Cc1ccc(CNC(=O)CCNS(=O)(=O)c2ccc3c(c2)c(=O)n(C)c(=O)n3C)cc1`, the “activity, negative = inhibition” value is reported as -15.8% (inactive). `C[C@@]1(C(=O)O)NCCc2cc(O)c(O)cc21` was tested, and the “activity, negative = inhibition” value was -18.6% (inactive). `CC(CCc1ccccc1)NC(=O)/C=C/c1ccccc1` (centres undefined) was tested, and the AC50 was 8.91 µM (active). In the case of `Cc1cc2ccccc2nc1SCC(=O)Nc1nc(-c2ccccc2)cs1`, the “activity, negative = inhibition” value is reported as -7.04% (inactive). `Cc1noc(C)c1-c1nc(NCCN2CCOCC2)c2ccccc2n1` was tested, and the AC50 was 7.94 µM (active). With `CN1/C(=C\C(=O)COC(=O)Cn2nnc(-c3ccccc3)n2)C(C)(C)c2ccccc21` the AC50 was 11.2 µM (active). `Cc1ccccc1-c1nc(NC2CCNCC2)c2ccccc2n1` was tested, and the AC50 was “inactive”.
